# Measurements as given in PubChem BioAssay (Tox21).
# Records with an inconclusive call do not appear. Unmarked numbers belong to inactive results. Activity calls are given as the source filed them. Calls follow the shape of the dose curve; as a rule, active = well fitted cell-killing curve with a large enough effect in the repeat runs; inconclusive = weak or mixed curves, or effect the other way; inactive = flat fitted curve, though single readings scatter.
# Experiment: qHTS RealTime-Glo MT Cell Viability Assay in HEK293 cells - 24 hour (AID 1224886); also: nearly all actives have a fitted effect of over 50% in size; as to activity change, negative = cytotoxicity: top concentration of the series differs between compounds
# Conditions: RealTime-Glo luminescence; series mostly up to 76.8 µM; activity change, negative = cytotoxicity: at the top concentration
# Procedure, shortened: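 Cells + reagent dispensed (600 cells/well, HEK293) → 5 h at 37 C/5% CO2 → 23 nL compound in DMSO pinned → 40 h at 37 C → luminescence read at 0, 8, 16, 24, 32, 40 h.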
# % is scaled to controls: 0 for no effect and ±100 for the full control effect; potency is read from the fitted curve at half-maximal effect.
Structure (SMILES),"activity change, negative = cytotoxicity",Potency
CCCC(=O)OCc1ccccc1,3.3%,–
CCCCCCCCC(=O)OCC(C)OC(=O)CCCCCCCC (centres undefined),10%,–
CC[C@H](NC(C)C)[C@H](O)c1ccc(O)c2[nH]c(=O)ccc12,2.42% [at 35.3 µM],–
O=C(O)c1ccncc1,3.59%,–
CCCCCCCCOCCCN,-0.325%,–
COc1cc(CNC(=O)CCCC/C=C/C(C)C)ccc1O,–,4.77 µM (active)
C[C@H]1C[C@H]2[C@@H]3CCC4=CC(=O)C=C[C@]4(C)[C@@]3(F)[C@@H](O)C[C@]2(C)[C@@]1(O)C(=O)COP(=O)(O)O,-13.3%,–
CC(C)(C)N,-1.69%,–
CNc1ccccc1,-1.06%,–
C=Cc1ccc(C=C)cc1,7.35%,–
C/C=C1\[C@H]2C=C(C)C[C@]1(N)c1ccc(=O)[nH]c1C2,2.81% [at 35.3 µM],–
O=C1OC(=O)C2CC=CCC12 (centres undefined),8.05%,–
CC1(C)C(=O)NC(=O)N1CO,8.48%,–
Nc1ccc(C(=O)Oc2ccccc2)c(O)c1,-13.2% [at 35.3 µM],–
COC(=O)/C=C/C(C)=C\C=C\C(C)=C\C=C\C=C(C)\C=C\C=C(C)\C=C\C(=O)O,14.6%,–
O=c1[nH]nc(-c2ccc([N+](=O)[O-])o2)o1,1.49%,–
C/C(=C(\CCO)SS/C(CCO)=C(\C)N(C=O)Cc1cnc(C)nc1N)N(C=O)Cc1cnc(C)nc1N,9.35% [at 35.3 µM],–
O=[N+]([O-])c1cccc(I)c1,-0.445%,–
CC(=O)Nc1ccccc1O,-3.7%,–
CC1(COc2ccc(CC3SC(=O)NC3=O)cc2)CCCCC1 (centres undefined),0.357% [at 35.3 µM],–

Structure (SMILES),"activity change, negative = cytotoxicity",Potency
CC(=O)c1ccc(Cl)c(Cl)c1Cl,-21.1%,–
CC(=O)Oc1cccc2c1C(=O)c1c(OC(C)=O)cc(C(=O)O)cc1C2=O,-0.138% [at 35.3 µM],–
CC1=C(C)C(=O)C(C(CCCCCC(=O)O)c2ccccc2)=C(C)C1=O (centres undefined),-23.1% [at 35.3 µM],–
CO[C@@H]1COCC[C@@H]1N[C@@H]1CC[C@@](C(=O)N2CCc3ncc(C(F)(F)F)cc3C2)(C(C)C)C1,–,17.3 µM (active)
O=C(NC1CCN(CCc2c[nH]c3ccccc23)CC1)c1ccccc1,–,8.49 µM (active)
N#CCCCC(C#N)CCC#N (centres undefined),17.4%,–
C(/C=C/C=C/Nc1ccccc1)=Nc1ccccc1,-15.4%,–
CCC(C)C1N=C(C)C(C)S1 (centres undefined),10.4%,–
Cc1cc(C)n(CO)n1,2.77%,–
CCOc1ccccc1O,–,19.5 µM (active)
CCC1=C(C)CN(C(=O)NCCc2ccc(S(=O)(=O)NC(=O)NC3CCC(C)CC3)cc2)C1=O (centres undefined),-15.3% [at 35.3 µM],–
O=C1c2ccccc2C(=O)c2c1ccc(O)c2O,-0.689% [at 35.3 µM],–
CC(C)C/C=C(\C=O)c1ccccc1,16.1%,–
CC(C)=CCC[C@H](C)CCO,-3.21%,–
Cc1ccc(NC=O)c(C)c1,13.1%,–
NC(=O)c1cc[n+](CC2=C(C(=O)[O-])N3C(=O)[C@@H](NC(=O)Cc4cccs4)[C@H]3SC2)cc1,1.42% [at 35.3 µM],–
[O-][n+]1ccc(Cl)cc1,13.1%,–
COc1ccc(/C=C/S(=O)(=O)NC(=O)c2ccc(C)cc2Cl)cc1,1.06%,–
CCC(C(=O)O)c1ccc(N2Cc3ccccc3C2=O)cc1 (centres undefined),-2.99% [at 35.3 µM],–
